High-throughput results as filed in PubChem.
VP16 counter – VP16 counterscreen qHTS for inhibitors of ROR gamma transcriptional activity; Drosophila S2 Gal4-VP16 UAS-luciferase, luminescence, 20 h; Potency, µM (doses to about 53.6 µM), without a hit: top-dose activity, negative = inhibition, hits mostly inhibitors; actives 3.5% (n = 310,000); AID 2546, 2010;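 note: Gal4-VP16 expression switched on by copper sulfate through the metallothionein promoter; % is set by controls: 0 for no effect and ±100 for the full control effect; nearly all actives have a fitted effect of over 50% in size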
S2 tox – Viability Counterscreen for Primary qHTS for Inhibitors of ATXN expression. S2 cells (HEK-293 line with an ATXN2-luciferase reporter) viability, CellTiter-Fluor protease fluorescence, 24 h. AID 651635, 2014. actives 0.49% (n = 400,000). Potency, µM (titrated, usually from 56.7 µM), most hits filed as cytotoxic; note: nearly all actives have a fitted effect of over 40% in size
RORg inh – qHTS for inhibitors of ROR gamma transcriptional activity; Nuclear receptor ROR-gamma (Mus musculus), P51450; Drosophila S2 Gal4-RORgamma UAS-luciferase reporter, 20 h; Potency, µM (titrated, usually from 53.6 µM), inactives show at the highest dose activity change, negative = inhibition, hits mostly inhibitors; actives 5.4% (n = 310,000); AID 2551, 2010; note: % is set by controls: 0 for no effect and ±100 for the full control effect; nearly all actives have a fitted effect of over 60% in size
Target sequence (P51450 whole entry, looked up, the tested form may be a part): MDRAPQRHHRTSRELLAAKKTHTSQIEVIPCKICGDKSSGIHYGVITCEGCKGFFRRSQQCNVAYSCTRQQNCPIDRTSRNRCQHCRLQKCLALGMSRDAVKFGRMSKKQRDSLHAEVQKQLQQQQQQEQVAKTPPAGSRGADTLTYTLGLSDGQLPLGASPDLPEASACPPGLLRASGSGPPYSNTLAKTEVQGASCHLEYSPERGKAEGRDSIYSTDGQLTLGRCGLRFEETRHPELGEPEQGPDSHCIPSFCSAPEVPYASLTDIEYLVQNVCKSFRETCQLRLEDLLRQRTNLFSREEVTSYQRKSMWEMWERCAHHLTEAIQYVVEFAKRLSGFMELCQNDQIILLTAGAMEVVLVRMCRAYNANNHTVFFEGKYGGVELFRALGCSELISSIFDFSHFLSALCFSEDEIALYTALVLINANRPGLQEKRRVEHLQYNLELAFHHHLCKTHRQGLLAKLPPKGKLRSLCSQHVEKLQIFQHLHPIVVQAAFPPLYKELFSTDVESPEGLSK
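In this cell-based reporter format, copper sulfate (700 uM final) drives Gal4–ROR gamma fusion expression from a metallothionein promoter in Drosophila Schneider cells; compounds preincubated 1 hr, reporter read after 20 hr at ambient temperature.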
HepG2 tox – qHTS for Inhibitors of TGF-b: Cytotox Counterscreen; HepG2 CAGA-GFP viability, ATP luminescence, 18 h; Potency, µM (highest dose often 46.1 µM), for the others: at the top dose activity change, negative = cytotoxicity, usual class: cytotoxic; AID 588856, 2011; actives 0.76% (n = 410,000)
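CellTiter-Glo luminescence gave cytotoxicity after 18 hours at 37 degrees C. The cells were HepG2 CAGA-GFP in 1% FBS DMEM, stimulated with 500 pg/mL TGF-beta after compound addition. %Activity was normalised to no-cell wells (complete cell-killing) and DMSO (no toxicity), and curves were fitted and classified.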
ATXN2 expr inh – Primary qHTS for Inhibitors of ATXN expression. HEK-293 ATXN2-luciferase reporter, luminescence, 24 h. Potency, µM (titrated, usually from 57 µM), inactives show at the highest dose activity change, negative = inhibition, actives largely listed as inhibitors. actives 0.72% (n = 360,000). AID 1745845, 2022; note: % is set by controls: 0 for no effect and ±100 for the full control effect; nearly all actives have a fitted effect of over 55% in size
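qHTS (up to 57 uM final) was run with 24 h compound exposure of reporter cells at 37 °C. Each well was multiplexed: SteadyGlo luminescence measured ATXN2-luciferase expression after a fluorogenic Gly-Phe-AFC viability readout (25 uM final).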
TGFb inhibitor – qHTS for Inhibitors of TGF-b. HepG2 CAGA-GFP TGF-b/SMAD3 reporter, GFP fluorescence, 18 h; TGF-beta stimulated, 500 pg/mL final. Potency, µM (top dose mostly 46.1 µM), for inactives: at the top dose activity, negative = inhibition, most hits filed as inhibitors. actives 1.2% (n = 410,000); note: % is set by controls: 0 for no effect and ±100 for the full control effect; nearly all actives have a fitted effect of over 65% in size
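TGF-beta reporter screen: HEPG2 CAGA-GFP, 1% FBS, 500 pg/mL TGF-beta final, 18 h; per-cell GFP summed per well; curves fitted and categorized by class.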
Starred values were filed as active, the others as inactive; i = inactive; ? = inconclusive; / = no result shown; [ ] = dose if it differs, or a comment. Only some compounds are listed: those with a hit (about 6.1% of all), similar ones and a draw of the others. Calls come from the whole dose curve; as a rule, active = well fitted curve in the direction sought with a large enough effect; inconclusive = small, poorly fitted or top-dose-only effect, or another doubt; inactive = no such curve, though single readings can be large; an effect the other way counts as inactive or inconclusive. Potency is the fitted concentration of half-maximal effect.

SMILES | VP16 counter | S2 tox | RORg inh | HepG2 tox | ATXN2 expr inh | TGFb inhibitor
Cc1sc2nc(COC(=O)c3c(F)cccc3F)[nH]c(=O)c2c1C | 23.5% | i | 12.6µM* | 0.0% | -8.8% | 0.0%
Cc1ccc(N2CC(NC(=O)c3ccc(S(=O)(=O)N4CCOCC4)cc3)CC2=O)cc1C (stereo not given) | / | / | / | -25.9% | / | -1.8%
O=C(NC(=S)NN1CCCCC1c1cccnc1)c1ccc(Br)cc1 (stereo not given) | 1.41µM* | i | 1.12µM* | -3.2% | 1.8% | -0.5%
CC1CC(C)(C)NC(=S)N1CCC(=O)NCCc1ccc(Cl)cc1 (stereo not given) | 7.94µM* | i | 1.58µM* | -20.8% | -16.9% | 0.5%
CCCCCCCC(=O)[O-].CCCCCCCC(=O)[O-].[Zn+2] | / | i | / | / | -2.0% | /
O=C(C[n+]1ccncc1)c1cccc2ccccc12 | / | / | / | -15.7% | / | -20.4%
COc1cccc(CN(C)C(=O)c2cnn(-c3nccc(-c4ccc5c(c4)OCO5)n3)c2C)c1 | / | i | / | / | / | /
COc1cc(=O)n2c(c1C(=O)NCc1ccsc1)CCN(Cc1nc3ccccc3[nH]1)CC2 | / | i | / | / | / | /
O=C(Nc1nnc(SCC(=O)N2CCCc3ccccc32)s1)c1ccc2ccccc2c1 | 5.62µM* | i | 6.31µM* | 2.8% | 10.7% | -13.9%
CCNC(=S)Nc1ccc(Cl)cc1Cl | -13.3% | i | 11.2µM* | -11.3% | 2.7% | ?
N=C1/C(=C\c2ccc(SCc3ccccc3)o2)C(=O)N=C2SC=NN12 | 8.9% | i | -10.0% | 3.8% | / | -2.3%
O=C(Nc1nnc(C2=COCCO2)o1)c1ccc(F)cc1 | 0.794µM* | i | 0.891µM* | -13.4% | -15.1% | 15.5%
COc1ccc(C(=O)NCC2Cc3cc(C)cc(-c4cc(C(C)=O)ccc4F)c3O2)c(OC)c1OC (stereo not given) | / | i | / | / | / | /
Cc1ccc(CO)cc1Nc1ncnc2onc(-c3ccc(F)cc3)c12 | / | i | / | -13.3% | 10.6% | 1.5%
COc1cccc(OC)c1C(=O)Nc1ccc(-c2nc3ncccc3o2)cc1 | / | i | / | -1.3% | 15.2% | -7.2%
CCOc1ccc2nc(N3C(=O)/C(=C/c4ccc(Cl)cc4)NC3=S)sc2c1 | 1.58µM* | / | 1.12µM* | -12.9% | -1.5% | -15.2%
CN(C)CCNc1ncnc2c1ncn2[C@H]1CN(Cc2ccccc2)C[C@@H](CO)O1 | / | i | / | -8.1% | 9.7% | 2.6%
Cc1cc(C)cc(NC(=S)NCC2CCN(C(C)c3ccccc3)C2)c1 (stereo not given) | ? | ? | ? | -33.8% | ? | -10.6%
COc1ccc(S(=O)(=O)N2c3ccc(Cl)cc3[C@@](O)(c3ccccc3Cl)[C@H]2C(=O)N2CCC[C@@H]2C(N)=O)cc1OC | / | i | / | / | 7.1% | /
COc1ccc(NC(=O)CN(Cc2ccccc2)S(=O)(=O)c2ccc(C)cc2)cc1Cl | / | i | / | -9.8% | -16.8% | ?
CNC(=O)c1cc(-c2cccs2)on1 | / | / | / | -9.1% | / | ?
Cc1cnc(C)c(-c2cccc3c2OC(CNC(=O)c2cc(C)on2)C3)n1 (stereo not given) | / | i | / | / | / | /
O=C1C=C(c2ccccc2)C(=O)N1Nc1ccccc1 | 5.01µM* | ? | 4.47µM* | -98.1% | ? | ?
O=C(Nc1ccccc1)c1nc[nH]c1C(=O)O | / | / | / | 2.6% | / | -2.6%
O=Cc1c(Cl)nc2ccccn2c1=O | -6.4% | i | -4.4% | 0.562µM* | 18.1% | ?
SMILES | VP16 counter | S2 tox | RORg inh | HepG2 tox | ATXN2 expr inh | TGFb inhibitor
CCCC1S/C(=N/N=C/c2cccs2)NC1=O (stereo not given) | 0.398µM* | i | 0.224µM* | -7.8% | 10.9% | -5.4%
COc1ccc(CCNC(=O)C(=O)NCC2OCCN2S(=O)(=O)c2ccc(C)cc2)cc1OC (stereo not given) | 10µM* | i | 6.2% | -16.1% | -20.1% | -14.4%
O=C(NNC(=S)NC(=O)c1cccnc1)c1ccc(Cl)cc1 | ? | i | 10µM* | -7.2% | -22.0% | -3.2%
NC(=S)N/N=C/c1ccccc1[N+](=O)[O-] | ? | i | -4.8% | 2.7% | -19.9% | 13.9%
CCCc1cc2c(cc1NC(=O)c1ccccc1F)OCO2 | 6.6% | i | ? | 31.6% | 0.3% | 28.4%
Cc1ccc(-n2nc3c(N4CCC(C(=O)NC(C)c5ccccc5)CC4)nnc(C)c3c2C)cc1 (stereo not given) | / | ? | / | 11.2µM* | 0.0% | 8.91µM*
CCOC(=O)c1cc(-c2ccccc2)n(CCCC(=O)Nc2ccc(C)c(Cl)c2)c1C | / | / | / | -28.2% | / | 11.2µM*
CN(C)CCCN(C(=O)c1ccco1)c1nc2ccc(Br)cc2s1 | -10.6% | ? | -25.1% | -71.6% | 25.1µM* | 0.0%
CS(=O)(=O)NC(=O)CCC/C=C\C[C@H]1C(=O)C[C@@H](O)[C@@H]1/C=C/[C@@H](O)COc1ccccc1 | -10.6% | / | ? | / | / | /
COc1ccc(C(=O)Nc2ccc(CN3CCOCC3)cc2)cc1Br | -3.3% | i | 20.3% | -39.6% | -20.7% | -27.2%
O=C(/C=C/c1ccccc1)NC(=S)Nc1ccc(N2CCOCC2)c(Cl)c1 | ? | ? | 2.51µM* | 15.1% | -18.5% | -4.5%
CC(C)C[C@H](NC(=O)[C@@H]1CCC(=O)N1)C(=O)N[C@@H](Cc1ccc(O)cc1)C(=O)N[C@@H](CCC(=O)O)C(=O)N[C@@H](CC(N)=O)C(=O)N[C@@H](CCCCN)C(=O)N1CCC[C@H]1C(=O)N[C@@H](CCCN=C(N)N)C(=O)N[C@@H](CCCN=C(N)N)C(=O)N1CCC[C@H]1C(=O)N[C@@H](Cc1ccc(O)cc1)C(=O)O | -1.1% | / | 7.1% | / | / | /
CCC(C(=O)Nc1ccc(C(=O)OC)cc1)n1nc(-c2ccc(C)c(C)c2)ccc1=O (stereo not given) | / | i | / | -19.4% | -18.4% | -9.4%
COc1cccc(C(=O)CC2(O)C(=O)N(Cc3ccccc3)c3ccccc32)c1 (stereo not given) | / | / | / | -17.4% | / | -1.4%
CC1CCN(Cc2c(C(=O)N/N=C/c3cc(Br)ccc3O)nnn2-c2nonc2N)CC1 | 7.08µM* | ? | 3.55µM* | -48.3% | ? | ?
CC1CCN(Cc2c(C(=O)N/N=C/c3cc(Cl)ccc3O)nnn2-c2nonc2N)CC1 | 4.47µM* | i | 3.55µM* | -9.2% | 2.24µM* | ?
CNC(=S)NC12CC3CC(CC(C3)C1)C2 | 7.94µM* | i | 2.51µM* | 2.4% | -12.0% | -3.7%
CCc1nnc(NC(=O)c2ccc(S(=O)(=O)N(CC)Cc3ccccc3)cc2)o1 | 0.112µM* | i | 0.1µM* | 9.5% | -15.4% | -26.9%
CC1Cc2ccccc2C[N+]1(C)CC(=O)c1cccc([N+](=O)[O-])c1 (stereo not given) | / | / | / | -25.1% | / | -17.1%
COc1ccc(O)c(/C=N/NC(=O)CCC(=O)Nc2ccc(F)cc2)c1 | -15.8% | / | 11.2µM* | 1.9% | -32.1% | -1.6%
O=c1c(O)c(-c2ccccc2)oc2ccccc12 | 7.08µM* | / | 3.98µM* | -22.4% | ? | ?
CC(C)C(=O)OCc1cccc(OC(=O)[C@@H]2N3C(=O)[C@@H](NC(=O)Cc4ccccc4)[C@H]3SC2(C)C)c1 | / | ? | / | / | 4.7% | /
Cc1ccc(S(=O)(=O)OC[C@@H]2CN3[C@H](c4ccc(Br)cc4)[C@H](C)CC[C@H]3C(=O)O2)cc1 | -12.6%[10 µM] | / | -3.6%[10 µM] | / | / | /
